Results taken from PubChem BioAssay.
The source made the active and inactive calls. Unless noted, the rule behind the calls is not given here.

Key:
[1] = HepG2 liver cancer cell viability effects, profiling panel, resazurin fluorescence, 24 h, PK04 Diversity Set (AID 1172); conditions: higher = more signal; note: test concentration not given here
[2] = basal S. cerevisiae growth modulation, no modifier, primary screen, OD600, strain BY4716, 24 h, basal condition (AID 1173); conditions: OD600, 24 h, higher = more signal, called active from +8 up or from −8 down
[3] = MM1S myeloma cell viability, profiling panel, resazurin fluorescence, basal, 24 h, PK04 Diversity Set (AID 1174); conditions: higher = more signal, called active from +8 up or from −8 down;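 note: MM1S multiple myeloma cell line; test concentration not given here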
[4] = target: Dihydroorotate dehydrogenase (quinone), mitochondrial (Plasmodium falciparum (isolate 3D7)) (UniProt Q08210); assay: PfDHODH enzyme inhibitors, primary screen, biochemical, C-terminal His tag, absorbance 600 nm (AID 1175); conditions: DCIP absorbance 600 nm, higher = more signal, called active from +8 up or from −8 down;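 note: recombinant parasite enzyme with a five histidine tag at its C terminus; test concentration not given here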
Dihydroorotate dehydrogenase (quinone), mitochondrial (Plasmodium falciparum (isolate 3D7)), sequence (Q08210 whole entry, looked up): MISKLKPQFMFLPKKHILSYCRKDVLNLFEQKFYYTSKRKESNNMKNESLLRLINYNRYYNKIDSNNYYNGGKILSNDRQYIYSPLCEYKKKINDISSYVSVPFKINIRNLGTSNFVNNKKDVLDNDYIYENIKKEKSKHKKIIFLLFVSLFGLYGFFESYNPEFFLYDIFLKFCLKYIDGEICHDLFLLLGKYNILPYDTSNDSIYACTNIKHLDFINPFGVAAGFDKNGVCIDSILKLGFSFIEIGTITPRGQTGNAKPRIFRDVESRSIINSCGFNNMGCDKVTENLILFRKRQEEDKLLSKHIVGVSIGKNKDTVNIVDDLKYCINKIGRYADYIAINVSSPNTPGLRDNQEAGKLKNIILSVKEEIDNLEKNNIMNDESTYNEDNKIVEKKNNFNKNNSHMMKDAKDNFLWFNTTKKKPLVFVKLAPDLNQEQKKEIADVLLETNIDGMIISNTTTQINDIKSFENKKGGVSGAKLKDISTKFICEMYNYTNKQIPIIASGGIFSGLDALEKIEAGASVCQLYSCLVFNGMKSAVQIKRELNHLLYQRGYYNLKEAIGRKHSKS

[5] = P. aeruginosa biofilm formation inhibitors, primary screen, strain PAO1, LB-PBS medium, absorbance 600 nm (AID 1176); note: test concentration not given here; conditions: P. aeruginosa PAO1 growth/biofilm, A600, 12 h; higher = more signal
[6] = S. cerevisiae RM11-1a growth modifiers, primary screen, strain RM11-1a, OD600, basal, 24 h (AID 1177); conditions: OD600, 24 h, higher = more signal, called active from +8 up or from −8 down;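 note: cultures grown under basal conditions with no added stressor; test concentration not given here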
[7] = E. coli acrAB mutant growth effects, primary screen, E. coli filamentation inducers, strain DRC39, OD650, 24 h (AID 1178); conditions: higher = more signal, called active from +8 up or from −8 down;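 note: growth measured as culture turbidity by optical density at 650 nm; test concentration not given here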
[8] = E. coli acrAB mutant growth effects, primary screen, E. coli filamentation inducers, strain DRC39, OD650, 48 h (AID 1179);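 note: screen aims at cell division blockers that make cells filament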; conditions: E. coli DRC39 delta-acrAB growth, higher = more signal, called active from +8 up or from −8 down
[9] = RPMI8226 myeloma cell viability, profiling panel, resazurin fluorescence, basal, 24 h, PK04 Diversity Set (AID 1180); conditions: higher = more signal;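 note: RPMI8826 multiple myeloma cell line at 5000 cells per well; test concentration not given here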
[10] = target: E3 ubiquitin-protein ligase XIAP (Homo sapiens) (UniProt P98170); assay: XIAP binders, primary screen, biophysical, small-molecule microarray, fluorescence 635 nm (AID 1181); conditions: small-molecule microarray binding, higher = more signal;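 note: score merges 667 nm emission and signal to noise over triplicate slides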
E3 ubiquitin-protein ligase XIAP (Homo sapiens), sequence (P98170 whole entry, looked up): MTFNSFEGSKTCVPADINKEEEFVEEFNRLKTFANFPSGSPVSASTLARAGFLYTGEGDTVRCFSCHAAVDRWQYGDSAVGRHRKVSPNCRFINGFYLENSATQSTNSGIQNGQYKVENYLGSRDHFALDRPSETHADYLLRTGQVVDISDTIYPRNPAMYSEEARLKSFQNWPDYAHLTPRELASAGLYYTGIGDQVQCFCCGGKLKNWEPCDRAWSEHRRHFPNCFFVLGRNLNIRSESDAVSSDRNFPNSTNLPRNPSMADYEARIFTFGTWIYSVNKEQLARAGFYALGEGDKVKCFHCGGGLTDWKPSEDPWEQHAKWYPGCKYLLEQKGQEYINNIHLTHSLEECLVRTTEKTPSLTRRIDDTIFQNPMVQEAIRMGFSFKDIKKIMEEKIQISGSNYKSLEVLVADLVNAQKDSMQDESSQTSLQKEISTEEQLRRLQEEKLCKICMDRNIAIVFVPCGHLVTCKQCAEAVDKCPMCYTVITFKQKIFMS

Structure (SMILES) | z-score [1] | z-score [2] | z-score [3] | composite z-score [4] | z-score [5] | z-score [6] | z-score [7] | z-score [8] | z-score [9] | composite z-score [10]
CCCC[C@H]1CN2[C@@H](CC[C@@H](C)[C@@H]2c2ccc(Br)cc2)C(=O)O1 | 0.314 | -2.36 (inactive) | 1.05 (inactive) | -0.355 (inactive) | -0.515 (inactive) | 0.0621 (inactive) | -0.959 (inactive) | -0.985 (inactive) | 0.919 | 0.127
CC(C)[C@@H](OCc1ccccc1)[C@H](C)C=NOC[C@@H](O)[C@H]1O[C@@H]2OC(C)(C)O[C@@H]2[C@H]1O | -0.752 | -0.848 (inactive) | -0.587 (inactive) | 0.188 (inactive) | 0.241 (inactive) | 1.28 (inactive) | 0.0024 (inactive) | -1.79 (inactive) | -0.766 | 0.191
CO[C@@H]1COC(=O)[C@H](CCSC)NC(=O)CC=C[C@@H](C)COC(=O)[C@@H]2CCCN2C(=O)CC=C[C@H]1C | 0.64 | -0.691 (inactive) | 0.89 (inactive) | -0.0517 (inactive) | -0.92 (inactive) | -0.572 (inactive) | -0.0629 (inactive) | -0.733 (inactive) | 0.652 | -0.0277
OC[C@H]1O[C@H](C#Cc2ccccc2)C=C[C@@H]1O | -0.0313 | -2.6 (inactive) | -0.323 (inactive) | -0.249 (inactive) | 0.298 (inactive) | -0.353 (inactive) | 0.953 (inactive) | 0.626 (inactive) | 0.226 | -0.184
C=C(C)C(=O)OC[C@H]1CN2[C@@H](CC[C@@H](C)[C@@H]2c2ccc(Br)cc2)C(=O)O1 | 0.497 | -1.84 (inactive) | -0.255 (inactive) | 0.672 (inactive) | -0.136 (inactive) | 0.912 (inactive) | 0.644 (inactive) | -1.77 (inactive) | -0.314 | 0.256
CCOC(=O)[C@H](CC(C)C)NC(=O)CCC1CC(OC(=O)NCCc2ccc(F)cc2)CC2(CCCC(COC(=O)NCCOC)O2)O1 (stereo not given in full) | 0.0369 | 1.02 (inactive) | 0.581 (inactive) | 0.753 (inactive) | 0.283 (inactive) | 0.963 (inactive) | 0.0415 (inactive) | -0.489 (inactive) | 0.464 | -0.18
CC(C)(C)N1C(=O)[C@H]2[C@H]3[C@H](O)[C@H](O)CC(=NNC(=O)OCc4ccccc4)[C@H]3CC[C@H]2C1=O | -0.558 | -4.15 (inactive) | 0.0137 (inactive) | -2.25 (inactive) | 0.118 (inactive) | -0.589 (inactive) | 0.352 (inactive) | -0.645 (inactive) | -0.198 | 0.0282
CCN1C(=O)[C@H]2[C@H]3[C@H](O)[C@H](O)CC(=NO[C@@H]4O[C@H](CO)[C@@H](O)[C@H](O)[C@H]4O)[C@H]3CC[C@H]2C1=O | -0.171 | -0.305 (inactive) | 0.298 (inactive) | -0.707 (inactive) | 0.519 (inactive) | -0.782 (inactive) | -0.18 (inactive) | -0.446 (inactive) | 0.064 | -0.11
CCCNC(=O)OC[C@H]1O[C@H](CCON=C[C@@H](NS(=O)(=O)c2ccc(C)cc2)[C@H](C)C=CCC(=O)OC)C=C[C@@H]1Oc1ccc(OC)cc1 | -0.765 | 0.0177 (inactive) | 0.0958 (inactive) | 0.216 (inactive) | 0.311 (inactive) | -0.803 (inactive) | 0.101 (inactive) | -0.138 (inactive) | 0.732 | -0.207
CC(=O)OC[C@H]1O[C@H](CC=NOC(C)CN2CCCc3nc(C)c(C)cc32)C=C[C@@H]1OC(C)=O (stereo not given in full) | -0.368 | -0.494 (inactive) | 0.161 (inactive) | 0.159 (inactive) | -0.373 (inactive) | 0.634 (inactive) | 0.603 (inactive) | -0.147 (inactive) | 0.12 | 0.145
CCOC(=O)CCN1C(=O)[C@H]2[C@H]3[C@H](O)[C@H](O)CC(=NO[C@@H]4O[C@H](CO)[C@@H](O)[C@H](O)[C@H]4O)[C@@H]3CC[C@H]2C1=O | -0.901 | -1.4 (inactive) | -0.481 (inactive) | -0.451 (inactive) | 0.48 (inactive) | -0.445 (inactive) | 0.225 (inactive) | 0.79 (inactive) | -0.634 | -0.0125
CCOC(=O)[C@H](Cc1ccccc1)NC(=O)CCC1CC(OC(=O)NCCc2ccc(F)cc2)CC2(CCCC(COC(=O)NCc3cccc(C(F)(F)F)c3)O2)O1 (stereo not given in full) | 0.134 | -0.0427 (inactive) | 0.853 (inactive) | -0.276 (inactive) | 0.544 (inactive) | 0.322 (inactive) | 0.141 (inactive) | 0.0159 (inactive) | 0.864 | -0.102
CC(CCN1CCCc2nc(C)c(C)cc21)=NOC[C@@H](C)[C@H](OCc1ccccc1)C(C)C | -0.135 | -3.26 (inactive) | 0.0518 (inactive) | -2.07 (inactive) | -0.0417 (inactive) | -1.86 (inactive) | -0.787 (inactive) | 0.262 (inactive) | -0.0093 | 0.0153
CCOC(=O)CCN1C(=O)[C@H]2[C@@H]3C(=CC[C@H]2C1=O)C(=O)[C@H]1O[C@H]1[C@H]3O | -0.423 | -0.894 (inactive) | -5.48 (inactive) | -0.369 (inactive) | 0.0335 (inactive) | -0.548 (inactive) | -0.254 (inactive) | 0.322 (inactive) | -2.2 | -0.0812
C=CC[C@@H]1C=C[C@H](ON=C(C)CCN2CCCc3nc(C)c(C)cc32)[C@@H](CO)O1 | 0.394 | 0.529 (inactive) | -0.0956 (inactive) | -0.267 (inactive) | 0.936 (inactive) | 0.662 (inactive) | 0.382 (inactive) | -0.0088 (inactive) | -0.0021 | 1.07
COC(=O)CC=C[C@@H](C)[C@@H](C=NOC(C)CN1CCCCc2nc(C)c(C)cc21)OC (stereo not given in full) | -0.264 | -0.927 (inactive) | 0.0144 (inactive) | 0.244 (inactive) | -0.0417 (inactive) | -0.46 (inactive) | 0.324 (inactive) | 0.257 (inactive) | -0.0511 | -0.459
COc1ccc(COC(=O)NN=C2C[C@@H](O)[C@@H](O)[C@@H]3[C@@H]4C(=O)N([C@@H](C)c5ccccc5)C(=O)[C@@H]4CC[C@@H]23)cc1 | -0.295 | 0.501 (inactive) | -0.525 (inactive) | -0.194 (inactive) | -0.0363 (inactive) | -0.887 (inactive) | 0.0247 (inactive) | 0.528 (inactive) | -0.521 | -0.126
CO[C@@H](C1CCCCC1)[C@@H](C)[C@H](OCc1cccc(Br)c1)[C@@H](C)CO | 0.414 | -2.13 (inactive) | -0.885 (inactive) | 0.0434 (inactive) | -0.127 (inactive) | -0.0839 (inactive) | -0.275 (inactive) | -0.776 (inactive) | -0.835 | -0.16
CCOC(=O)[C@H](Cc1ccccc1)NC(=O)CCC1CC(OC(=O)NCc2cccc3ccccc23)CC2(CCCC(COC(=O)NCCc3ccccc3OC)O2)O1 (stereo not given in full) | 0.942 | -1.14 (inactive) | 0.179 (inactive) | -0.561 (inactive) | 0.86 (inactive) | 0.166 (inactive) | 0.122 (inactive) | 0.0971 (inactive) | 0.0498 | -0.194
COC(=O)[C@@H]1CC[C@H](C)[C@@H](c2ccc(C)cc2)N1C(=O)c1ccc(C=NO[C@@H](C)c2cc(-c3c(C)cc(C)cc3C)no2)cc1 | -0.726 | 1.36 (inactive) | -0.321 (inactive) | 0.502 (inactive) | -0.925 (inactive) | 0.378 (inactive) | 0.218 (inactive) | 1.04 (inactive) | 0.0524 | -0.238
CC(C)(C)N1C(=O)[C@H]2[C@H]3[C@H](O)[C@H](O)CC(=NOC[C@@H](O)COCc4ccco4)[C@@H]3CC[C@H]2C1=O | -0.28 | 0.382 (inactive) | 0.0017 (inactive) | -0.0796 (inactive) | 0.213 (inactive) | -0.0396 (inactive) | -0.323 (inactive) | -0.253 (inactive) | 0.589 | -0.173
CCN1C(=O)[C@H]2[C@H]3[C@H](O)[C@H](O)CC(=NO[C@@H]4O[C@H](COC(C)=O)[C@@H](OC(C)=O)[C@H](OC(C)=O)[C@H]4OC(C)=O)[C@@H]3CC[C@H]2C1=O | -1.15 | 0.902 (inactive) | -0.974 (inactive) | -0.0673 (inactive) | -0.136 (inactive) | 0.164 (inactive) | 1.22 (inactive) | 1.44 (inactive) | -1.03 | 1.92
CC(=O)OC[C@H]1O[C@H](CC=NO[C@H](C)c2cn([C@@H]3COC[C@H]3O)nn2)C=C[C@@H]1OC(C)=O | -0.648 | -0.199 (inactive) | 0.134 (inactive) | -1.64 (inactive) | 0.441 (inactive) | -1.9 (inactive) | -0.716 (inactive) | -0.743 (inactive) | 0.0142 | -0.0447
